# Hits are enriched below; roughly 2.6% of the tested compounds scored in any of these assays.
# Cruzain inh Det = cruzain (T. cruzi) inhibition with detergent; P25779; purified cruzain, Z-FR-AMC fluorescence, 0.01% Triton; Potency, µM, for the others: max response, negative = inhibition, hits mostly inhibitors; hit rate 0.43% among 200,000; AID 1478;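 further: plate controls were neutral wells for no effect and buffer without enzyme for full effect; nearly all actives have a fitted effect of over 40% in size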
# Target sequence (P25779 123-467 limits assumed): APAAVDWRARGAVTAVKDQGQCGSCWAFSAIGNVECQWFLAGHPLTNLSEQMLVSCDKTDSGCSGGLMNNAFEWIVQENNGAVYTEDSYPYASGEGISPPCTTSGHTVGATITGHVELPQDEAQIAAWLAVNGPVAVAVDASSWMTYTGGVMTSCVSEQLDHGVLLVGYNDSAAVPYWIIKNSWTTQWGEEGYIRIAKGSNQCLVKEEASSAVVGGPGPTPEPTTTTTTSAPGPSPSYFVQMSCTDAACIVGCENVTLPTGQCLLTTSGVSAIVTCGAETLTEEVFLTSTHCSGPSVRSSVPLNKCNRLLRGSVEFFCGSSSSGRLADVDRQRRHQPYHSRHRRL
#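 Z-FR-AMC hydrolysis (2 uM substrate) by cruzain (1.5 nM) monitored kinetically at ex 360/em 450 nm after 15 min room-temperature compound exposure; 0.01% Triton X-100, pH 5.5, 5 mM DTT.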
# Cruzain inh noDet = blocks cruzain activity in detergent-free assay | P25779 | purified cruzain, Z-FR-AMC fluorescence, no detergent | Potency, µM, without a hit: max response, negative = inhibition, usual class: inhibitors | hit rate 2.3% among 200,000;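 further: plate controls were enzyme without inhibitor for no effect and buffer without enzyme for full effect; nearly all actives have a fitted effect of over 40% in size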
#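 Purified cruzain at 1.5 nM, pre-incubated 15 min with compound at room temperature in 100 mM sodium acetate pH 5.5, 5 mM DTT, 0.00005% Triton X-100. Reaction started with 2 uM Z-FR-AMC; AMC fluorescence increase over 60 s gives rate.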
# An asterisk follows results filed as active; ? = inconclusive. The call rests on the fitted dose curve; in most records, active means well fitted curve in the direction sought with a large enough effect; inconclusive means small, poorly fitted or top-dose-only effect, or another doubt; inactive means no such curve, though single readings can be large; an effect the other way counts as inactive or inconclusive. Potency means the concentration at half of the fitted maximal effect.
SMILES,Cruzain inh Det,Cruzain inh noDet
CCOc1ccccc1NC(=O)C(C)Sc1cc(-c2ccccc2)nc(C)n1 (stereo not drawn),-7%,-6%
C/C=C/c1ccc(OC(C)[C@@H](O)c2ccc(O)c(OC)c2)c(OC)c1 (stereo partly drawn),2%,-1%
Cc1ccc(S(=O)(=O)N/N=c2\oc3ccccc3cc2C(=O)Nc2cccc(C)c2)cc1,-2%,7.9µM*
COc1c(C)cc(Br)cc1C(=O)Nc1ccc(C)cc1[N+](=O)[O-],1%,25µM*
CC(=O)c1ccc(-c2cccc(-c3cc(=O)oc4ccc(C(C)(C)C)cc34)c2)cc1,-1%,28µM*
COc1cccc(N2CCN(c3ncnc4onc(-c5ccc(F)cc5)c34)CC2)c1,-1%,10%
COc1ccc(C(=O)N2CCC(C(=O)Nc3ccc(OC)cc3OC)CC2)cc1,-4%,-8%
N#CC(=NCCO)C1=C(O)c2ccccc2C1=O,2%,-2%
CCOC(=O)c1cc(-c2ccc(N)cc2)sc1N,-17%,32µM*
O=C(COc1ccc(Cl)cc1)Nc1ccc(C(=O)OCc2cc(=O)n3ccsc3n2)cc1,0%,-4%
Cc1noc(/C=C/c2cccs2)c1S(=O)(=O)N1CCC(C(=O)NCc2ccccc2Cl)CC1,-5%,13µM*
Cc1ccc(-c2nc3sc(CCNC(=O)c4ccc(F)c(F)c4)c(C)n3n2)cc1,-8%,-8%
COc1ccc(-n2c(C)cc(/C=C3\SC(=S)N(Cc4ccco4)C3=O)c2C)cc1,-5%,7.9µM*
Cc1cc(C(=O)CSc2nncs2)c(C)n1-c1ccc2c(c1)OCO2,-7%,?
Cc1cc(C)n(C(C)CC(=O)NCc2ccc(N(C)C)cc2)n1 (stereo not drawn),-1%,-5%
O=C(CSc1ccc(Cl)cc1)Nc1ccc(NC(=O)c2ccco2)cc1,4%,10µM*
O=[N+]([O-])c1ccc(Nc2nc(N/N=C\c3ccc4c(c3)OCO4)nc(N3CCCCC3)n2)cc1,5%,7.9µM*
O=C(CCc1ccccc1)NC(NC(=S)Nc1ccc(Cl)cc1)C(Cl)(Cl)Cl (stereo not drawn),-4%,25µM*
COc1ccc(-c2csc(N(CC3CCCO3)C(=O)c3ccc(C)cc3)n2)cc1 (stereo not drawn),-4%,20µM*
O=C(/C=C/NNC(=O)c1cccc(Br)c1)c1cccc(Br)c1,-6%,7.9µM*
Cc1ccc2c3c(c(SCC(=O)Nc4nccs4)nc2c1)CCCC3,2%,1%
S=C(Nc1ccccc1)Nc1ccc(OCc2ccccc2)cc1,5%,13µM*
CN(C)CC/C=C1/c2ccccc2Sc2c(O)cc(Cl)cc21,-15%,25µM*
Cc1ccc(-n2c(C)cc(/C=C3/C(=O)NC(=O)N(Cc4ccco4)C3=O)c2C)cc1,-5%,-10%
Cc1cc(C(=O)CSc2nnnn2-c2ccccc2)c(C)n1CCc1ccccc1,1%,-9%
SMILES,Cruzain inh Det,Cruzain inh noDet
COC(=O)C1(C(=O)OC)C[C@@H]2CON=C2[C@H]1c1ccccc1,-1%,7%
Cc1ccc(Nc2sc(C(=O)c3ccccc3)c(N)c2S(=O)(=O)c2ccccc2)c(C)c1,-4%,10µM*
O=C(CN1CCN(c2ccc(Cl)cc2)CC1)Nc1ccc(F)cc1F,-8%,3%
CCc1cccc(NC(=O)CSC2=Nc3ccccc3N=C(c3ccc(F)cc3)C2)c1,-4%,?
COc1ccccc1-c1csc(NC(=O)c2cc(-c3cccs3)nc3ccccc23)n1,-3%,4µM*
Cc1cccc(N(C)S(=O)(=O)c2nnc(NC(=O)c3cccs3)s2)c1,-1%,0%
CCc1ccccc1NC(=O)CSc1nnc([C@@H](N)Cc2ccccc2)o1,10µM*,10µM*
N#Cc1c(NC(=O)CSc2nnc(-c3ccccc3O)n2-c2ccccc2)sc2c1CCCC2,3%,4µM*
O=C(CSc1ccccc1)Nc1nc2ccccc2[nH]1,-7%,-3%
Cc1ccccc1CNC(=O)c1ccc(NC(=O)c2nsc3ccccc23)cc1,-3%,?
COc1ccc(Cl)cc1NC(=O)Cc1ccc(NC(=O)N2CCCCc3ccccc32)cc1,-3%,1%
CCc1ccc(N2CCn3c2nc2c3c(=O)n(CCc3ccccc3)c(=O)n2C)cc1,-8%,4%
Cc1ccc(NC(=O)CSc2nc3c(c(=O)[nH]2)CCC3)cc1C,2%,?
CCN(CC)S(=O)(=O)c1ccc(Cl)c(NC(=O)COC(=O)c2cc(-c3ccccc3Cl)nc3ccccc23)c1,-4%,10µM*
Cc1ccc(NC(=O)CSc2nnc([C@@H](N)Cc3c[nH]c4ccccc34)o2)c(C)c1,18µM*,16µM*
COC(=O)c1ccc(NC(=O)COc2ccccc2OC)cc1,-1%,-3%
COc1cccc(Cn2c(C)c(CNCc3cccc(C)c3)c(C(=O)O)c2C)c1,-2%,?
CCc1ccc(OCC(=O)NCCN(C)C)c(Br)c1,-1%,-3%
Cc1ccc(OCC(=O)Nc2ccc(O)c(C(=O)O)c2)cc1C,1%,-8%
COc1ccc(C(=O)N2CCC(c3nc(-c4ccc(S(=O)(=O)N5CCCC5)cc4)no3)CC2)cc1,-3%,?
COc1ccccc1CNc1ncncc1-c1ccccc1C,-2%,3%
Cc1cccc(CCNC(=O)CCc2c(C)nc3c(c(C)nn3-c3ccccc3)c2C)c1,-2%,1%
CCCn1c(=O)c2sccc2n2c(CCCC(=O)N3CCN(c4ccccc4)CC3)nnc12,2%,-10%
COc1cccc(CN2c3ccccc3-c3nc(SCC(=O)Nc4cccc(C)c4)ncc3S2(=O)=O)c1,-4%,?
CCOc1ccc(CNC(=O)C2CCN(S(=O)(=O)c3ccc4c(ccn4C)c3)CC2)cc1,-4%,-7%
SMILES,Cruzain inh Det,Cruzain inh noDet
COC(=O)c1ccc(NC(=O)CC2C(=O)N(c3cccc(C)c3)C(=O)N2C2CCCC2)cc1 (stereo not drawn),-8%,-5%
O=C(CCN1C(=O)/C(=C\c2ccccc2Cl)SC1=S)N1CCN(c2ccccc2)CC1,-2%,16µM*
O=C1OCCN1C(=O)[C@H]1[C@H](c2ccccc2)C(c2ccccc2)=NN1c1ccccc1,1%,?
COc1ccc2cc(CNc3ccccc3)c(=O)n(CC(=O)Nc3ccc(C(C)=O)cc3)c2c1,-12%,-10%
Cc1ccc(NC(=O)CS(=O)(=O)c2nc(-c3ccc(C)cc3)cn2-c2ccc(C)cc2)cc1,-20%,13µM*
CN(C1CCCCC1)S(=O)(=O)c1ccc2c(c1)c(=O)c(C(=O)NCc1ccc(Cl)cc1)cn2C,-2%,1%
Cc1nn(-c2ccccc2)c(N2CCCC2)c1/C=N/NC(=O)c1cc(-c2cccs2)nc2ccccc12,-5%,10µM*
CCCCCN1C(C(=O)c2ccccc2)=C(NC(=O)c2ccccc2Cl)c2ccccc2S1(=O)=O,-5%,10µM*
COc1ccc(/C=N/Nc2ccc([N+](=O)[O-])cc2S(=O)(=O)N2CCN(C)CC2)cc1,-4%,2%
Cc1ccc(OCC(=O)Nc2ccc3nc(SCC(=O)Nc4ccc(C)cc4C)sc3c2)cc1,-2%,1%
COc1ccc(NCc2cc3cc4c(cc3n(CC(=O)Nc3ccc(C)c(C)c3)c2=O)OCO4)cc1,-3%,16µM*
CCOC(=O)c1sc(NC(=O)c2c(-c3ccccc3)c(-c3ccccc3)nn(C)c2=O)nc1C,-6%,?

# Compound activity deposited in PubChem BioAssay by National Center for Advancing Translational Sciences (NCATS).
